Results on 88 compounds are retold here after PubChem BioAssay AID602252 (Broad Institute, 2012).

The inhibition is the change of the read-out against control, counted positive when it falls.

Each structure is given as a SMILES string. Among all 300,000 compounds or so, about 2,700 (0.9%) were called active. Many of the other results were omitted from the sample, so actives are more common in it than they were. Values without a mark were called inactive.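 The calls were made as follows: active = mean inhibition of at least 30% with at least half of replicates also reaching 30%; inconclusive = no clear call, values can overlap the other calls; inactive = the rest.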

The target in this test is Golgi-associated PDZ and coiled-coil motif-containing protein (Homo sapiens) (UniProt Q9HD26). The experiment in a line: blockade of CAL PDZ-reporter peptide interaction – biochemical, fluorescence polarization, untagged CAL PDZ, HTS, primary screen (AID 602252).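 Also: 0% = DMSO neutral control and 100% = excess unlabeled competitor peptide PRC23.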 The settings on record: purified CAL PDZ, TMR-peptide fluorescence polarization, 1 h; at 24.9 µM; stronger effect = higher value. (In general: Polarisation of emitted light reports the rotation of a fluorescent probe.)
Take `Cc1nn(C)c(Oc2ccccc2)c1[N+](=O)[O-]`: the inhibition was -1.91%. Then `Cc1oc2nc(SCC(=O)Nc3ccc(S(N)(=O)=O)cc3)nc(NC(=O)c3ccccc3)c2c1C`, with 30.6% (active); and `COc1cc(C(=O)NC2CCN(C)CC2)ccc1Nc1ncc2c(n1)N(C1CCC(O)CC1)CCC(=O)N2C` (stereo not drawn), with -0.543%; and `Cc1ccccc1-n1nnc2c(=O)oc3ccccc3c21`, with 0.078%.

Consider `COc1cc2c(cc1OC)C(Cc1cc(OC)c(OC)cc1[N+](=O)[O-])=NCC2`, for which the inhibition is -3.58%. To `C/C(=C\c1ccco1)CN1CCC(N2CCC(C(=O)N3CCOCC3)CC2)CC1` belongs 5.25%; to `CCc1nnc(NC(=O)c2cc(S(=O)(=O)N3CCCCC3)ccc2C)s1`, 77.7% (active).

Turning to `CCCCCCCCNS(=O)(=O)CCNC1CCCCC1`, the inhibition was 0.068%. Take `Cc1ccc(C(=O)Nc2ccc3c(c2)OCCO3)cc1S(=O)(=O)N1CCOCC1`: the inhibition is -4.3%. To `O=C(Nc1cc(S(=O)(=O)Nc2ccc(Cl)cc2)ccc1O)c1ccc(F)cc1F` belongs -2.45%; to `COc1cc(OC)cc(-c2c(C#Cc3ccsc3)c3cc(-c4ccc(OC)cc4F)ccc3n2C)c1`, 2.79%; to `C=CCOC(=O)N1CCC2CC1c1cc(-c3ccc(OC)cc3)ccc12` (stereo not drawn), -1.31%. As to `COc1ccc2[nH]c3c(c2c1)CCN1C(=O)C(CC(=O)NCCc2ccccn2)C[C@H](C(=O)N2CCOCC2)[C@@]31C` (stereo partly drawn), the inhibition is -8.9%. As for `CN(C(=O)c1ccno1)c1nnc(-c2cccnc2)s1`, the inhibition is 79.5% (active). To `Cc1ccc(S(=O)(=O)N(C)c2ccc(OCC(=O)NC3=NCCS3)cc2)cc1` belongs -1.61%; to `COc1ccccc1NC(=O)COC(=O)CNC(=O)C1CCCCC1`, -1.86%; to `CC(=O)c1ccc(OCCCC(=O)Nc2ccc(C)c(S(=O)(=O)N3CCOCC3)c2)cc1`, -2.79%. To `CSCC(NS(=O)(=O)c1ccc(C)cc1)C(=O)O` (stereo not drawn) belongs 2.04%; to `COC(=O)Nc1sc2nc(C)cc(C)c2c1-n1cccc1`, 0.432%; to `Cc1onc(-c2c(F)cccc2Cl)c1C(=O)OCC(=O)N1C(C)CCCC1C` (stereo not drawn), -2.47%. With `CN1C(c2ccc(F)cc2)=CS/C1=C(/C#N)c1nnc2n1-c1ccccc1SC2`, the inhibition was 7.66%.

On to `CCN(CC)S(=O)(=O)c1cccc(NC(=O)c2ccc(S(=O)(=O)N3CCCC3)cc2)c1`, for which the inhibition is -1.26%. As for `CN(Cc1ccccc1)C(=O)COc1ccccc1`, the inhibition is 34.5% (active). To `COc1ccc(Cl)cc1NC(=O)C1CC(=O)N(c2ccc(F)cc2)C1` (stereo not drawn) belongs -7.15%; to `CC(C)(C)OC(=O)N1CCC(C(=O)Nc2cccc(C(=O)NCCc3ccccc3)c2)CC1`, -2.65%.

For `CCOc1ccc(NC(=O)c2nc(SCC)ncc2Cl)cc1`, the inhibition is -1.2%.

For the compound `CCN1CCN(C(=O)C2(NC(=O)Nc3cccc(F)c3)CCCCC2)CC1`, the inhibition was -0.757%. Then `CCN(CC(=O)NCc1ccc(Cl)cc1)C(=O)CSc1ccccc1`, with 62.6% (active). To `COC1C(CO)OC(n2cnc3c(=S)nc(N)[nH]c32)C1O` (stereo not drawn) belongs -4.66%; to `COc1ccc(CCNC(=O)c2ccc(NC(=O)CC3SC(N4CCCCC4)=NC3=O)cc2)cc1OC` (stereo not drawn), -1.27%; to `O=C1NC[C@@H](c2ccccc2)OC(=O)[C@H](Cc2ccc(F)cc2)CC/C=C/C[C@H]1CC(=O)N(CCO)Cc1ccccc1`, -2.15%.

With `CCc1cccc(C)c1NC(=O)COC(=O)CC1CCCC1`, the inhibition was 31.1% (active). To `O=C(Nc1nnc(COc2ccccc2)s1)Nc1ccccc1F` belongs 1.97%; to `C=CCC[C@H](Cc1ccc(F)cc1)C(=O)OC[C@@H](Cc1c[nH]c2ccccc12)NC(=O)[C@H](CC=C)CC(=O)N[C@H](CO)Cc1ccccc1`, -1.97%. To `O=C1c2ccccc2C(=O)C1C(=O)C1CC1` belongs -5.16%.

For the compound `Cc1cc(C)c2c(-n3cccc3)c(NC(=O)OCc3ccccc3)sc2n1`, the inhibition is -1.91%.

For `CCN(C[C@H]1N[C@@](CC)(C(=O)OC)[C@H]2C(=O)N(Cc3ccccc3)C(=O)[C@@H]12)S(=O)(=O)c1ccc(C(F)(F)F)cc1`, the inhibition is -1.59%. Then `C=CC[C@@H](CC(=O)N[C@@H](CO)Cc1ccccc1)C(=O)NCCOC(=O)[C@@H](CC=C)CC(=O)OC(C)(C)C`, with -4.88%; and `S=C(c1ccc(-c2ccccc2)o1)N1CCCCC1`, with 54.6% (active). Then `CC1CN(C(=O)c2ccc([N+](=O)[O-])s2)CC(C)O1` (stereo not drawn), with 0.023%; and `O=C1c2oc3ccc(Br)cc3c(=O)c2C(c2cccc(F)c2)N1CCO` (stereo not drawn), with 3.36%; and `CC1CCCCC1NCC(=O)Nc1ccccc1C(=O)Nc1ccccc1` (stereo not drawn), with -1.41%. To `COc1ccccc1N1CCN(S(=O)(=O)c2ccc(Cl)cc2)CC1` belongs -4.05%; to `COc1cc(C(=O)OCc2cc(=O)n3ccsc3n2)ccc1OC(C)C`, -4.78%; to `COc1ccccc1CC(NC(C)=O)C(=O)NC1CCN(C(=O)Nc2ccccc2Cl)CC1` (stereo not drawn), 78.3% (active). `C=CC[C@@H](CC(=O)N[C@H](CO)Cc1ccccc1)C(=O)N[C@H](C)COC(=O)[C@@H](CC=C)Cc1ccc(F)cc1`: the inhibition was 4.91%. Then `Cc1ccc(-c2cc(C(=O)N3CCc4ccccc4C3)no2)cc1`, with 1.04%.

For the compound `COCc1nnc(NC(=O)CS(=O)(=O)Cc2ccccc2)s1`, the inhibition was -3.64%.

`O=[N+]([O-])c1cccc(C=NN=Cc2ccccc2O)c1`: the inhibition was 6.22%.

In the case of `Oc1[nH]c2ccccc2c1N=Nc1c(F)c(F)c(F)c(F)c1F`, the inhibition was -3.27%.

As for `CN(C(=O)c1cccc(NC(=O)Cc2ccc(NC(=O)C3CCCN(C(=O)C4CCCC4)C3)cc2)c1)C1CCC1` (stereo not drawn), the inhibition is 4.34%. With `COc1ccc(CCNC(=O)COc2cc(C)cc3oc(=O)c(C)c(C)c23)cc1OC`, the inhibition is -1.33%.

For the compound `COc1ccccc1-c1nnc2n1N=C(c1ccc(OC(F)F)c(OCC3CC3)c1)CS2`, the inhibition is -1.27%. As to `CCCCn1c(=S)[nH]c2cc(S(=O)(=O)N3CCCCC3)ccc21`, the inhibition was 1.64% (active). Turning to `COc1ccc(-c2ccc3c(c2)[C@@H]2C[C@H](N(C)S(=O)(=O)c4ccccc4)[C@H]([C@H](C)O)C(=O)N2CC3)cc1`, the inhibition was -5.77%. To `COc1ccc(-c2oc3ncn(Cc4ccco4)c(=N)c3c2-c2ccc(OC)cc2)cc1` belongs 36.1% (active); to `O=C(COC(=O)c1ccco1)Nc1ccc(Cl)cn1`, -5.62%. Then `O=C(CCc1ccc(S(=O)(=O)N2CCOCC2)cc1)NN=C1CCCCCCC1`, with -3.33%; and `COc1cc(N=Cc2c(O)c3ccccc3oc2=O)c(OC)cc1Cl`, with 36.3% (active); and `CCCc1cc(-c2n[nH]c(=S)n2Cc2ccccc2)cs1`, with -5.83%. To `O=C(NCc1ccccc1Cl)C1CCN(S(=O)(=O)c2cccc3nonc23)CC1` belongs -3.79%; to `O=C(Cc1ccc(NC(=O)C2CCCN(C(=O)CCc3ccccc3)C2)cc1)Nc1ccc(C(=O)N2CCOCC2)cc1` (stereo not drawn), -8.09%.

On to `CCc1cccc(C)c1NC(=O)COC(=O)Cc1ccsc1`, for which the inhibition was 5.55%.

In the case of `Cn1c(=O)c(C(=O)Nc2ncccn2)c(O)c2ccccc21`, the inhibition is 35% (active). With `C=CCNC(=S)N1CCN(CCN=Cc2c(C)[nH]n(-c3ccc([N+](=O)[O-])cc3)c2=O)CC1`, the inhibition was -1.05%.

In the case of `CCc1cc(C(=O)Nc2nnc(C3CC3)s2)sc1C`, the inhibition was -1.8%. To `COc1ccccc1-c1nc(C#N)c(N2CCC(C(N)=O)CC2)o1` belongs -2.05%; to `CC(=O)c1c(C)[nH]c(C(=O)OCC(=O)Nc2c(C)cccc2C)c1C`, 4.23%. Then `COc1ccc(-c2noc(CCC(=O)N3CCN(c4cccc(C)c4)CC3)n2)cc1`, with -3.56%; and `CCOC(=O)c1c(-c2ccccc2)csc1NC(=S)NC(=O)c1ccccc1`, with -5.36%; and `Cc1ccccc1NC(=O)NC1(C(=O)N2CCCC2)CCCCC1`, with -0.684%. Then `CN1CCN(C(=O)c2ccc(-c3ccc(Br)cc3)o2)CC1`, with -4.62%; and `CCOc1ccc(C(=O)NCC(=O)N2CCCCCCC2)cc1OCC`, with 2.87%.

On to `CCCCNC(=O)c1ccc(-n2c(=S)[nH]c3ccccc3c2=O)cc1`, for which the inhibition was 41.5% (active). Regarding `CCOC(=O)c1sc2nc(CSc3ccccc3)[nH]c(=O)c2c1C`, the inhibition is 82.4% (active). To `COc1cccc(/C=C/c2ccc3ccccc3n2)c1OC(C)=O` belongs -0.936%; to `CCOCc1nnc(NC(=O)CCS(=O)(=O)Cc2ccccc2)s1`, -2.55%.

Turning to `CC(=O)c1ccc(OCC(O)CN2CCN(S(=O)(=O)c3cccc(Br)c3)CC2)cc1` (stereo not drawn), the inhibition is 35% (active). Then `O=[N+]([O-])c1cccc(S(=O)(=O)NCc2ccccn2)c1`, with -3.81%; and `Cc1ccc(S(=O)(=O)NC2CCCCCC2)cc1`, with 0.011%. As to `Cc1ccc(NC(=S)N2CCCC(c3ccccc3)=N2)cc1`, the inhibition was 38.9% (active). Then `Cc1cc(O)ccc1-c1cnc2ccccc2n1`, with -0.904%; and `O=C(O)CN(Cc1ccco1)S(=O)(=O)c1ccccc1`, with -2.04%; and `COC(=O)[C@]1(Cc2ccccc2)N[C@H](CN(C)S(=O)(=O)c2ccc(OC(F)(F)F)cc2)[C@@H]2C(=O)N(Cc3ccccc3)C(=O)[C@@H]21`, with -5.9%. To `CCOC(=O)C1=C(C)N(C[C@@H]2CC[C@@H](Cc3ccc(-c4ccccc4)cc3)O2)C(=O)NC1c1ccc([N+](=O)[O-])cc1` (stereo partly drawn) belongs -2.42%.

On to `CSc1ccc(-c2c(C#N)c(N)nc3c2c(C)nn3-c2ccccc2)cc1`, for which the inhibition is -0.521%. Then `CC1=NN(c2ccc(Cl)c(C(=O)O)c2)C(=O)/C1=C/c1ccc(-c2ccccc2[N+](=O)[O-])o1`, with 64% (active). Consider `OC(COc1ccccc1)CN1CCN(c2cccc(Cl)c2)CC1` (stereo not drawn), for which the inhibition was -5.9%.
